# The supplement of paper PMC8728848
# The entries come from a sample that favours the strongest signals as a whole.
# B1: PX9961M-bvu-482-23-482 (Bacteroides vulgatus) (protein)
# chain: WLDLAPSTQVDTETSINVLSDIEFTLNGIYSTMQSSDAYSGRLVYYGDVTGDDMQAVSSTKRTGNYYRFNFTKDNGPSSHWSYLYSIIQNCNLILMNVDKLSIDEDETEYKNDLKGQALAIRGMALFDLTRIFGYPYLKDNGASLGVPIVKELSTIDSKPARNTVAECYTEIISDLKNSTELLSGDFNKGKVNRWAAMTLLSRVYLYKGEYNEALTMAENAIKGAEKEGYALWTNEEYPTAWGNDASASNPGEILFEIVNLTTDSPGKESMGYLNSYNGYDDMCITCSFYQLLKKDPKDVRLKILSFDKKYYAYVNKYQPQQGENITDANIPLIRLSEAYLNAAEAAVQTGDNAKAVKYLNSIVQRANPENSVEGKTLTLENVLDERRKELVAEGHRMYDVIRNGMTVKRIDVKDSDINKTKHNTAYMEYDWNFHKILLPIPKKEMDANPNMKQNPGYVD
# How the values were obtained:
# Experiment in all cases: glycan array binding signal (z-score within array); higher = stronger binding
# Conditions in all cases: glycan notation: IUPAC condensed, linker removed
# [1] = target: Fuc(a1-2)Gal(b1-3)GlcNAc(b1-2)Man(a1-3)[Fuc(a1-2)Gal(b1-3)GlcNAc(b1-2)Man(a1-6)]Man(b1-4)GlcNAc(b1-4)GlcNAc
# Procedure, shortened: (§1)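 Columns mapping to the same glycan were averaged after glycan names were converted to IUPAC-condensed notation. The data come from 3228 arrays in the Consortium for Functional Glycomics database, limited to those with an available protein sequence. Binding is reported as a within-array Z-score averaged across arrays of one protein sequence and across linkers.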
# [2] = target: Fuc(a1-2)Gal(b1-3)GlcNAc(b1-3)GalNAc
# Procedure, shortened: as §1
# [3] = target: Fuc(a1-2)Gal(b1-3)[Fuc(a1-4)]GlcNAc
# Procedure, shortened: as §1
# [4] = target: Fuc(a1-2)Gal(b1-3)[Fuc(a1-4)]GlcNAc(b1-3)[Gal(b1-4)GlcNAc(b1-6)]Gal(b1-4)Glc
# Procedure, shortened: as §1
# [5] = target: Fuc(a1-2)Gal(b1-4)GlcNAc(b1-2)[Fuc(a1-2)Gal(b1-4)GlcNAc(b1-4)]Man(a1-3)[Fuc(a1-2)Gal(b1-4)GlcNAc(b1-2)Man(a1-6)]Man(b1-4)GlcNAc(b1-4)GlcNAc
# Procedure, shortened: as §1
# [6] = target: Fuc(a1-2)Gal(b1-4)GlcNAc(b1-3)Gal(b1-4)GlcNAc
# Procedure, shortened: as §1
# [7] = target: Fuc(a1-2)Gal6S(b1-4)Glc6S
# Procedure, shortened: as §1
# [8] = target: Fuc(a1-2)[Gal(a1-3)]Gal(b1-3)GlcNAc
# Procedure, shortened: as §1
# [9] = target: Fuc(a1-2)[Gal(a1-3)]Gal(b1-4)GlcNAc
# Procedure, shortened: as §1
# [10] = target: Fuc(a1-2)[Gal(a1-3)]Gal(b1-4)GlcNAc(b1-2)Man(a1-3)[Fuc(a1-2)[Gal(a1-3)]Gal(b1-4)GlcNAc(b1-2)Man(a1-6)]Man(b1-4)GlcNAc(b1-4)GlcNAc
# Procedure, shortened: as §1
# [11] = target: Fuc(a1-2)[GalNAc(a1-4)]Gal(b1-4)GlcNAc
# Procedure, shortened: as §1
# [12] = target: Fuc(a1-3)[Gal(b1-4)]GlcNAc(b1-2)Man(a1-3)[Fuc(a1-3)[Gal(b1-4)]GlcNAc(b1-2)Man(a1-6)]Man(b1-4)GlcNAc(b1-4)[Fuc(a1-6)]GlcNAc
# Procedure, shortened: as §1
# [13] = target: Fuc(a1-3)[Gal3S(b1-4)]GlcNAc6S
# Procedure, shortened: as §1
# [14] = target: Gal(a1-3)[Gal(a1-4)]Gal(b1-4)GlcNAc
# Procedure, shortened: as §1
# [15] = target: Gal(a1-4)Gal(b1-3)GlcNAc(b1-2)Man(a1-3)[Gal(a1-4)Gal(b1-3)GlcNAc(b1-2)Man(a1-6)]Man(b1-4)GlcNAc(b1-4)GlcNAc
# Procedure, shortened: as §1
# [16] = target: Gal(b1-3)GlcNAc(b1-2)Man(a1-3)[GlcNAc(b1-4)][Gal(b1-3)GlcNAc(b1-2)Man(a1-6)]Man(b1-4)GlcNAc(b1-4)GlcNAc
# Procedure, shortened: as §1
# [17] = target: Gal(b1-4)GalNAc(b1-3)[Fuc(a1-2)]Gal(b1-4)GlcNAc
# Procedure, shortened: as §1
# [18] = target: Gal(b1-4)GlcNAc(a1-6)Gal(b1-4)GlcNAc
# Procedure, shortened: as §1
# [19] = target: Gal(b1-4)GlcNAc(b1-2)Man(a1-3)Man(b1-4)GlcNAc(b1-4)GlcNAc
# Procedure, shortened: as §1
# [20] = target: Gal(b1-4)GlcNAc(b1-2)Man(a1-3)[Gal(b1-4)GlcNAc(b1-2)Man(a1-6)][GlcNAc(b1-4)]Man(b1-4)GlcNAc(b1-4)[Fuc(a1-6)]GlcNAc
# Procedure, shortened: as §1
# [21] = target: Gal(b1-4)GlcNAc(b1-2)[Gal(b1-4)GlcNAc(b1-6)]Man(a1-6)[GlcNAc(b1-4)][Gal(b1-4)GlcNAc(b1-2)Man(a1-3)]Man(b1-4)GlcNAc(b1-4)GlcNAc
# Procedure, shortened: as §1
# [22] = target: Gal(b1-4)GlcNAc(b1-2)[Gal(b1-4)GlcNAc(b1-6)]Man(a1-6)[GlcNAc(b1-4)][Gal(b1-4)GlcNAc(b1-2)[Gal(b1-4)GlcNAc(b1-4)]Man(a1-3)]Man(b1-4)GlcNAc(b1-4)[Fuc(a1-6)]GlcNAc
# Procedure, shortened: as §1
# [23] = target: Gal(b1-4)GlcNAc(b1-3)Gal(b1-3)GalNAc
# Procedure, shortened: as §1
# [24] = target: Gal(b1-4)GlcNAc(b1-3)Gal(b1-4)GlcNAc(b1-3)Gal(b1-4)GlcNAc
# Procedure, shortened: as §1
# [25] = target: Gal(b1-4)GlcNAc(b1-3)Gal(b1-4)GlcNAc(b1-3)Gal(b1-4)GlcNAc(b1-2)Man(a1-3)[Gal(b1-4)GlcNAc(b1-3)Gal(b1-4)GlcNAc(b1-3)Gal(b1-4)GlcNAc(b1-2)Man(a1-6)]Man(b1-4)GlcNAc(b1-4)GlcNAc
# Procedure, shortened: as §1
# [26] = target: Gal(b1-4)GlcNAc(b1-3)Gal(b1-4)GlcNAc(b1-3)Gal(b1-4)GlcNAc(b1-3)Gal(b1-4)GlcNAc(b1-2)Man(a1-3)[Gal(b1-4)GlcNAc(b1-3)Gal(b1-4)GlcNAc(b1-3)Gal(b1-4)GlcNAc(b1-3)Gal(b1-4)GlcNAc(b1-2)Man(a1-6)]Man(b1-4)GlcNAc(b1-4)[Fuc(a1-6)]GlcNAc
# Procedure, shortened: as §1
# [27] = target: Gal(b1-4)GlcNAc(b1-3)Gal(b1-4)[Fuc(a1-3)]GlcNAc(b1-3)Gal(b1-4)[Fuc(a1-3)]GlcNAc
# Procedure, shortened: as §1
binder,measurement,setting,value
B1,glycan array binding signal (z-score),[1],0.321
same,glycan array binding signal (z-score),[2],-1.09
same,glycan array binding signal (z-score),[3],-0.893
same,glycan array binding signal (z-score),[4],0.057
same,glycan array binding signal (z-score),[5],1.74
same,glycan array binding signal (z-score),[6],-1.33
same,glycan array binding signal (z-score),[7],0.138
same,glycan array binding signal (z-score),[8],-0.45
same,glycan array binding signal (z-score),[9],-0.597
same,glycan array binding signal (z-score),[10],1.68
same,glycan array binding signal (z-score),[11],-0.779
same,glycan array binding signal (z-score),[12],1.97
same,glycan array binding signal (z-score),[13],-0.788
same,glycan array binding signal (z-score),[14],4.04
same,glycan array binding signal (z-score),[15],1.92
same,glycan array binding signal (z-score),[16],-0.064
same,glycan array binding signal (z-score),[17],-0.62
same,glycan array binding signal (z-score),[18],1.66
same,glycan array binding signal (z-score),[19],0.327
same,glycan array binding signal (z-score),[20],0.416
same,glycan array binding signal (z-score),[21],-0.402
same,glycan array binding signal (z-score),[22],-0.596
same,glycan array binding signal (z-score),[23],-1.18
same,glycan array binding signal (z-score),[24],-0.219
same,glycan array binding signal (z-score),[25],1.88
same,glycan array binding signal (z-score),[26],0.966
same,glycan array binding signal (z-score),[27],-0.719
